Data: PubChem BioAssay AID743048 (Broad Institute, 2013)
Entries with a potency or affinity are not part of this list. Calls of active or inactive are those of the source. The rule behind the calls is not given here.

These molecules were tested against Paired box protein Pax-2 (Homo sapiens) (UniProt Q02962) (assay: PAX2 cell-based inhibition, dose response, selectivity assay for PAX8 inhibitor project, plate reader, dry powder samples (AID 743048)). Details: Pax2 cell-based reporter; series mostly up to 50 µM.
Paired box protein Pax-2 (Homo sapiens), sequence (Q02962 whole entry, looked up): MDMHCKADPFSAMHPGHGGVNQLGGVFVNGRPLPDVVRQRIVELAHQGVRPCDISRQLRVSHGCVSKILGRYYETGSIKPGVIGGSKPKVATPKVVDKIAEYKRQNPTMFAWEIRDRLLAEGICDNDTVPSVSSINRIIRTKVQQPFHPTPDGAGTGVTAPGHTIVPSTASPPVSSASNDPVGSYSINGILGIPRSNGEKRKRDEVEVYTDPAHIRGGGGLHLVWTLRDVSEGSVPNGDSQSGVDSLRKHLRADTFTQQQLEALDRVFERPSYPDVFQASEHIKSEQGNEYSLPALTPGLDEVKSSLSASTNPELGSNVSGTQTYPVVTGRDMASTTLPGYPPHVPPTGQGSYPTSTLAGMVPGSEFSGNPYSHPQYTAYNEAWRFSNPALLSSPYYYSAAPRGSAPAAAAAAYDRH
`O=C1/C(=C/c2cccc(Br)c2)SC(=S)N1CCC(=O)N(CCO)c1ccccc1` was tested, and the outcome was “inactive”. With `C[C@H]1CN([C@@H](C)CO)C(=O)CCCn2nncc2CO[C@@H]1CN(C)C(=O)Nc1ccc(-c2cccs2)cc1` the outcome was “inactive”. `N#C[C@@H]1[C@@H](c2ccc(-c3cccc(F)c3)cc2)[C@H](CO)N1C(=O)NC1CCCC1` was tested, and the outcome was “inactive”. With `O=C(CCS(=O)(=O)c1ccccc1)Nc1nc2ccc(F)cc2s1` the outcome was “inactive”. For `COc1cccc2sc(N(CCCN(C)C)C(=O)CCS(=O)(=O)c3ccccc3)nc12`, the outcome was “inactive”. In the case of `C[C@@H]1CN([C@H](C)CO)C(=O)CCCn2cc(nn2)CO[C@H]1CN(C)C(=O)Nc1ccc(-c2cccs2)cc1`, the outcome is reported as “inactive”. For `N#C[C@H]1N[C@H](CO)[C@@H]1c1ccc(C#Cc2ccccc2F)cc1`, the outcome was “inactive”. `CN(C[C@H]1N[C@@H](CO)[C@@H]1c1ccc(C2=CCCC2)cc1)C(=O)c1ccc(F)cc1` was tested, and the outcome was “inactive”. For `NS(=O)(=O)c1ccc(CCN2C(=O)/C(=C\c3ccc(Cl)cc3)SC2=S)cc1`, the outcome was “inactive”. In the case of `Cc1ccc(-c2csc(NC3OC(=O)c4ccccc43)n2)cc1` (stereo not given), the outcome is reported as “inactive”. With `CC1(C)CC(=O)c2sc(NC(=O)CCS(=O)(=O)c3ccccc3)nc2C1` the outcome was “inactive”. `CN(C[C@H]1N[C@@H](CO)[C@@H]1c1ccc(C2=CCCC2)cc1)C(=O)c1ccncc1` was tested, and the outcome was “inactive”. For `COc1ccc(-c2cc(C(F)(F)F)nc(S(=O)(=O)CCCC(=O)Nc3cc(C)on3)n2)cc1OC`, the outcome was “inactive”. In the case of `CC(=O)Nc1ccc(NC(=O)c2nc(S(=O)(=O)Cc3ccccc3)ncc2Cl)cc1`, the outcome is reported as “inactive”. `CC(C)c1cc(C(=O)OCC(=O)N2CCN(C(=O)c3ccco3)CC2)c(O)c(C(C)C)c1` was tested, and the outcome was “inactive”.
